This passage reports growth results from PubChem BioAssay (NCI).

“And” between values parts separate entries of the source, which are not always exact repeats. Identical values can stand only once. This is part of a sample that, as a whole, favours compounds with a hit. Of some 83,000 tested, about 20% had one in any assay.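 Single-dose data. Exposure time 48 hours. Values below 10 considered active.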 The source made the active and inactive calls.

The subject of the assay is MDA-MB-468 breast. Put plainly: NCI-60 one-dose screen, 48 h (100 = growth as untreated, 0 = no growth, -100 = all killed). Particulars: 10 µM unless noted.
Consider `COc1ccc(/C=C/C(=O)c2cc(S(N)(=O)=O)c(OC)cc2OC)cc1`, for which the growth is -6.04% (active).

Consider `COc1ccc(C(c2cc(OC)c(OC)c(OC)c2)N2CCCC2)cc1` (stereo not given), for which the growth is 54.8% (inactive).

Consider `CCCCN(CCCC)CC(O)c1ccc(OCc2ccccc2)c2ccccc12` (stereo not given), for which the growth was 114% (inactive).

As for `COC1=CC(c2ccc[nH]2)=N/C1=C\c1[nH]c(C)c(C(=O)Oc2ccccc2)c1C`, the growth is -82.9% (active).

In the case of `Clc1ncnc2scc(C3COc4ccccc4O3)c12` (stereo not given), the growth is -3.8% (active).

Consider `N#CC1=C(N)Oc2cc(N)ccc2C1c1ccc(F)cc1` (stereo not given), for which the growth was 45.1% (inactive).

In the case of `CC(=O)OC[C@]12CC[C@@H](/C(C)=N/O)[C@@H]1[C@H]1CC[C@@H]3[C@@]4(C)CCCNC(C)(C)[C@@H]4CC[C@@]3(C)[C@]1(C)CC2`, the growth is 54.1% (inactive).

Consider `O=C1/C(=C/c2ccc(Br)cc2)COc2ccc(O)cc21`, for which the growth was 89% (inactive).

In the case of `Nc1nc(N)c2cc(Sc3cccc(C(F)(F)F)c3)ccc2n1`, the growth was -4.8% (active).

Consider `O=C(Nc1ccccc1)Oc1ccccc1-c1ccccc1`, for which the growth was 101% (inactive).

Regarding `C#CCOC(=O)[C@]1(C)CCC[C@]2(C)[C@H]3C[C@H]4C(C(C)C)=C[C@]3(CC[C@H]21)[C@@H]1C(=O)CCC(=O)[C@@H]14`, the growth was 78% (inactive).

For the compound `Oc1ccc(-c2nnc(SCc3ccc(O)c4ncccc34)o2)cc1`, the growth was 10.8% (inactive).

As to `COc1ccccc1NC(=O)C1CC(c2ccc(F)cc2)=NO1` (stereo not given), the growth is 99.7% (inactive).

Take `COc1ccc(/C(C#N)=C/c2cc(OC)c(OC)c(OC)c2)cc1`: the growth was 27.6% (inactive).

Regarding `O[C@H](c1cc(C(F)(F)F)nc2c(C(F)(F)F)cccc12)[C@@H]1CCCCN1`, the growth is 27.3% (inactive) and -6.87% (active).

On to `OC(c1cc2cc(Cl)ccc2c2cc(C(F)(F)F)ccc12)C1CCCCN1` (stereo not given), for which the growth was -82.2% (active).

On to `C=C1C(=O)O[C@H]2[C@H]1CC/C(CNS(=O)(=O)c1ccc3ccccc3c1)=C\CC[C@@]1(C)O[C@@H]21`, for which the growth is -54% (active).

With `Oc1c(CN2CCN(c3ccccc3F)CC2)cc(Br)c2cccnc12`, the growth is -43% (active).

As to `CCO/C=C1\SC(=S)N(c2cccc(O)c2)C1=O`, the growth was 87.6% (inactive).

In the case of `Cc1nc(N)[nH]c(=O)c1C`, the growth was 103% (inactive).

On to `COc1ccc2[nH]cc(-c3csc4nc(-c5ccccc5)cn34)c2c1`, for which the growth was 21.2% (inactive).

For the compound `C=C1C(=O)O[C@H]2[C@H]1CC/C(C(=O)NCCOCCOCC(=O)Nc1ccc(OC)c(C(N)=O)c1O)=C\CC[C@@]1(C)O[C@@H]21`, the growth is 77.8% (inactive).

Consider `COc1ccc(C(=O)N2NC(=O)/C(=C/c3ccc(Br)cc3)N=C2c2ccccc2)cc1`, for which the growth is 91.8% (inactive).

For the compound `CN(C)/N=C/c1ccccc1O`, the growth is 97.8% (inactive).

As for `C(=C(\C1=NCCN1)n1ccc2ccccc21)/c1ccccc1`, the growth was 96.5% (inactive).

For `O=C1C2=C(CCN(Cc3ccccc3)C2)N2CCN=C2N1Cc1ccc(C(F)(F)F)cc1`, the growth was 8.96% (active).

Consider `CN(C)c1ccc(/C=N/NC(=O)CSc2nc3sc4c(c3c(=O)n2-c2ccccc2)CCCCC4)cc1`, for which the growth is 26.2% (inactive).

In the case of `O=C(c1ccc(F)c(Cl)c1)N1c2ccccc2Sc2ccccc21`, the growth was 63.1% (inactive).

Consider `CCC(=O)Nc1ccc(-c2nc(-c3cccc(OC)c3)c(-c3ccnc(Br)c3)[nH]2)cc1`, for which the growth is 38.9% (inactive).

Take `O=C(CSc1nnc(-c2ccccc2)o1)Nc1ccc(C(=O)/C=C/c2ccccc2)cc1`: the growth is 58.3% (inactive).

For the compound `Cc1nc(N=C(N)N)nc2ccc3ccccc3c12`, the growth was -55.8% (active).

Regarding `Cc1ccc2sc3c(NCCCNCCO)nc4ccccc4c3c(=O)c2c1`, the growth is 42.5% (inactive).

As for `CCN(CC)Cc1cc(Nc2c3ccc(Cl)cc3nc3c(C)cccc23)ccc1O`, the growth is -67% (active).

As for `CCCCCCCCCCCCCCCCNC(=S)N/N=C/c1ccc(OC)cc1`, the growth was 108% (inactive).

With `Cc1nc(Nc2nc3ccccc3o2)nc(-c2cccc([N+](=O)[O-])c2)c1C(=O)Nc1ccc(F)c(Cl)c1`, the growth is -2.01% (active).

Consider `O=C1Nc2c(ccc(Cl)c2Cl)/C1=C/c1ccc(O)cc1`, for which the growth was 62% (inactive).

On to `N#Cc1cccc(/C(N)=N/C(N)=N/c2nc3ccccc3s2)c1`, for which the growth is 18.7% (inactive).

On to `CC1(C)CCCC2=C1C(=O)N(SC(Cl)(Cl)Cl)C2=O`, for which the growth was 79.6% (inactive).

For `COc1ccc(/C=C/C(=O)c2ccc(NC(=O)CSc3nnc(-c4ccc(Cl)cc4)n3-c3ccccc3)cc2)cc1`, the growth is 94.8% (inactive).

On to `O=c1c2cc(F)ccc2sc2c(N3CCNCC3)nc3ccccc3c12`, for which the growth was -41.2% (active).
